Active and inactive are the calls of the source.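 The calls were made as follows, unless noted: active = visual image review flags a hit and inhibition of aggregation exceeds 20%; inconclusive = visual hit but inhibition at or below 20%; inactive = no hit on visual image review.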
Key:
[1] = inhibitors of TNFa-induced NFkB p65 translocation, primary screen, imaging, HUVEC, MLSMR starter and 10KST1 sets (AID 438;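 active = inhibition above 20% together with a positive visual image hit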;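 also: compound added about 3h40 before a 20 min TNFalpha stimulation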;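 as to inhibition: signal is the nuclear over cytoplasmic p65 intensity ratio per well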); conditions: HUVEC TNFa-induced p65 nuclear translocation; cell count: measured here: nuclei count (cytotoxicity indicator), at 2.08 µM; inhibition: at 2 µM, stronger effect = higher value, 0% TNFa-plus-vehicle, 100% no-TNFa wells
[2] = inhibitors of mutant huntingtin aggregation, primary screen, imaging, exon1htt(103Q)mCFP cells, high-content imaging (AID 483); conditions: exon1htt(103Q)mCFP cell line, aggregate imaging, at 2 µM; inhibition of aggregation: stronger effect = higher value; nuclei count: measured here: cell count, toxicity;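 also: compound exposure lasted 3 days before fixation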;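 as to nuclei count: percent of the per-plate median nuclei count of sample wells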
[3] = inhibitors of E-selectin induction by TNFa, primary screen, imaging, HUVEC, immunofluorescence, MLSMR starter and 10KST1 sets (AID 487;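 active = visually confirmed hit in the image check and inhibition above 20%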;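 as to inhibition: signal is fraction of cell area covered by stained E-selectin grains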;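 as to nuclei count: 100% = median nuclei count of all wells on the same plate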); conditions: HUVEC TNFalpha-induced E-selectin immunofluorescence imaging, at 2 µM; inhibition: stronger effect = higher value; nuclei count: measured here: cell number, toxicity
[4] = DUSP6 inhibitors restoring Erk phosphorylation by chemical complementation, primary imaging in DUSP6-transfected HeLa (AID 609;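 active = compounds giving at least 50% inhibition in the cell-based MKP-3 phosphatase rescue imaging test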;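 as to inhibition: phospho-Erk level distribution per well compared with pooled transfected vehicle control wells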); conditions: HeLa MKP-3 transfected, phospho-Erk imaging KS statistic, at 10 µM, cells stimulated with TPA for 15 min
[5] = target: Dual specificity protein phosphatase 6 (Homo sapiens) (UniProt Q16828); experiment: as above; conditions: HeLa MKP-3 transfected, phospho-Erk imaging KS statistic; at 10 µM; stronger effect = higher value; cells stimulated with TPA for 15 min
Dual specificity protein phosphatase 6 (Homo sapiens), sequence (Q16828 whole entry, looked up): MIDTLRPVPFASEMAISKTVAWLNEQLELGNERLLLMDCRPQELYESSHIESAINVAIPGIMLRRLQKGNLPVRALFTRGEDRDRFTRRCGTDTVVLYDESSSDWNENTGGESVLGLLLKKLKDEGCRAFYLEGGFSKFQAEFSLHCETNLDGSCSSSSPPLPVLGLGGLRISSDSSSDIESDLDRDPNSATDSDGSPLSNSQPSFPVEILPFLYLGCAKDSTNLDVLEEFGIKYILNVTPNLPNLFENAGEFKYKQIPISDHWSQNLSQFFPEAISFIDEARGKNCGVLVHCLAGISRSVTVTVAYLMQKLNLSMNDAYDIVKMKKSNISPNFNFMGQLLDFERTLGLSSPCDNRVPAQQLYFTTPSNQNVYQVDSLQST

[6] = target: Voltage-gated potassium channel subunit beta-2 (Rattus norvegicus) (UniProt P62483); experiment: KvBeta enzyme negative modulators, primary screen, biochemical, NADPH fluorescence (AID 622;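 active = fluorescence slope higher than the sample average by over 3 SD, cut at about -0.22 in these data, passing the limit was not always enough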;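 also: slope of raw intensity against log time taken from 70 to 1610 s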); conditions: recombinant KvBeta, 4-cyanobenzaldehyde reduction, at 10 µM, stronger effect = higher value
Voltage-gated potassium channel subunit beta-2 (Rattus norvegicus), sequence (P62483 whole entry, looked up): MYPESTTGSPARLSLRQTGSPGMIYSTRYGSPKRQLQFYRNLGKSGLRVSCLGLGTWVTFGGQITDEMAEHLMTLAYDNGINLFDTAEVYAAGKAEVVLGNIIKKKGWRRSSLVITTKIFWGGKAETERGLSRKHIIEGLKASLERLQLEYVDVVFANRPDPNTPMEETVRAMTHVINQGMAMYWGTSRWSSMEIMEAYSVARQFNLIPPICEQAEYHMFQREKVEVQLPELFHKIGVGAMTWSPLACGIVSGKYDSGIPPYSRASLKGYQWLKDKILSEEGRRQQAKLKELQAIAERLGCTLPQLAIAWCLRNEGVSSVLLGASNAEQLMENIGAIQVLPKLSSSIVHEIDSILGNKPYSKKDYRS

[7] = target: Voltage-gated potassium channel subunit beta-2 (Rattus norvegicus) (UniProt P62483); experiment: KvBeta positive modulators, primary screen, biochemical, NADPH fluorescence (AID 623;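 active = NADPH fluorescence slope more negative than the mean of all samples by about 3 SD, 99.7% confidence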;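 also: fluorescence intensity change per second fitted from 20 to 320 s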); conditions: Recombinant KvBeta, NADPH fluorescence decrease slope, 10 min; at 10 µM; stronger effect = lower value
[8] = target: Alpha-2C adrenergic receptor (Homo sapiens) (UniProt P18825); experiment: modulators of alpha2C/GIRK thallium flux, primary screen, cell-based, HEK293 alpha2C/GIRK1/2 (AID 624;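 active = fluorescence slope after compound addition differing from the mean of all screened samples at 99.7% confidence, in either direction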;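 also: slope of fluorescence ratio to pre-addition baseline per second over 15 to 24 s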); conditions: thallium flux BTC fluorescence, at 10 µM, actives lie on both sides
Alpha-2C adrenergic receptor (Homo sapiens), sequence (P18825 whole entry, looked up): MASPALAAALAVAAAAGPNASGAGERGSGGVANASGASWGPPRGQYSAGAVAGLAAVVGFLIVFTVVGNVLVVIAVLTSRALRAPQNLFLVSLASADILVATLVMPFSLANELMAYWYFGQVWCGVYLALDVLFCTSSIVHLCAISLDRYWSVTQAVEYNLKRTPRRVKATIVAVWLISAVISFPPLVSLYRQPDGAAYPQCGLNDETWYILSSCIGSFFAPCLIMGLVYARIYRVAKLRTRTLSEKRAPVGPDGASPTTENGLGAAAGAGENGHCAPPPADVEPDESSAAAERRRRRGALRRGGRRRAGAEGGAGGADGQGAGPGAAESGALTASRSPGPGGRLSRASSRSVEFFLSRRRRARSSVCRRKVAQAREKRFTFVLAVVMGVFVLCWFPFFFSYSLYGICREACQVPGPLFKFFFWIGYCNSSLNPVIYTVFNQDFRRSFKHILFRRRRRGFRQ

[9] = inhibitors of larval lipid processing in zebrafish, primary screen, whole organism, PED6 fluorescence, gall bladder and intestine (AID 686;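 active = a full or partial loss of lipid-probe fluorescence in the fish gall bladder, intestine or both, judged by eye; inactive = no fluorescence loss, or compound toxic to the fish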;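 also: larvae 5 to 7 days old with five fish per well; signal comes from phospholipase A2 cleavage of quenched PED6 carried via bile; overnight exposure to compound and PED6 before scoring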); conditions: Zebrafish larvae PED6 lipid processing, fluorescence scoring; screened at 20 µM (by protocol)
[10] = inhibitors of Chlamydomonas gravitaxis, primary screen, whole organism, Chlamydomonas reinhardtii, WT vs cilia-less mutant, absorbance, 96-well (AID 463189;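 active = inhibition at or above 50% relative to wild type and mutant plate controls; inactive = inhibition below 50%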;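 also: 0% = wild type cc124 cells in DMSO and 100% = ciliumless bld1 mutant cells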); conditions: OD600 absorbance, 2 days, at 10 µM, stronger effect = higher value
[11] = inhibitors of Sendai virus-induced IRF3 signaling, primary screen, TLR/RLR signaling modifier project, cell-based, Sendai virus stimulus, luciferase, 10K MLSCN set (AID 602276;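 active = inhibition at or above 50% at 10 µM; inactive = inhibition below 50%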;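 also: firefly luciferase from ISG56 promoter only with Renilla not read in this screen; 0% = Sendai virus plus DMSO and 100% = medium plus DMSO without virus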); conditions: HEK293 RL24 IRF3 luciferase reporter, at 10 µM, stronger effect = higher value
[12] = inhibitors of poly I:C-induced TLR3 signaling, primary screen, cell-based, poly I:C stimulus, luciferase, 10K MLSCN set (AID 602277;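 active = inhibition of the reporter signal at or above 50%; inactive = inhibition below 50%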); conditions: HEK293-TLR3 RL24 IRF3 luciferase reporter, at 10 µM, stronger effect = higher value
[13] = measured here: cell density z-score
[14] = measured here: nuclear c-Myc green intensity z-score
[15] = measured here: nuclear pErk red intensity z-score, stronger effect = higher value

In the case of `O=C1OC(c2ccc(O)cc2)(c2ccc(O)cc2)c2ccccc21`, the cell count [1] is reported as 608, the inhibition [1] is reported as -5% (inactive) and the inhibition of aggregation [2] is reported as 4.4% (inactive). For the same compound, the nuclei count [2] was 77.9%, the inhibition [3] was -50.7% (inactive) and the nuclei count [3] was 116%. It also gave a z-score [4, 13] of 2.02, a z-score [4, 14] of -0.265 and a z-score [4, 15] of -1.6. The inhibition [5] was 21.2% (inactive), the fluorescence slope [6] was -0.449 (inactive) and the NADPH fluorescence slope [7] was -6.8e-05 (inactive). The slope [8] was 0.00467 (inactive), the outcome [9] was “inactive” and the inhibition [10] was -5.48% (inactive). The inhibition [11] was 11.5% (inactive) and the inhibition [12] was 41.9% (inactive).
In the case of `Cn1nnc2c(sc3nc(N4CCOCC4)c4c(c32)CCCC4)c1=O`, the cell count [1] is reported as 611, the inhibition [1] is reported as -5.6% (inactive) and the inhibition of aggregation [2] is reported as 21.6% (inactive). For the same compound, the nuclei count [2] was 109%, the inhibition [3] was -120% (inactive) and the nuclei count [3] was 114%. It also gave a z-score [4, 13] of 3.22, a z-score [4, 14] of -0.738 and a z-score [4, 15] of -2.88. For the same compound, the inhibition [5] was 28.6% (inactive), the fluorescence slope [6] was -0.348 (inactive) and the NADPH fluorescence slope [7] was -2.4e-05 (inactive). For the same compound, the slope [8] was 0.00477 (inactive), the outcome [9] was “inactive” and the inhibition [10] was -8.88% (inactive). The inhibition [11] was -5.47% (inactive) and the inhibition [12] was -2.11% (inactive).
In the case of `N#Cc1nc(-c2cccs2)oc1NCCc1ccccc1`, the cell count [1] is reported as 421, the inhibition [1] is reported as -5.5% (inactive) and the inhibition of aggregation [2] is reported as 2.8% (inactive). For the same compound, the nuclei count [2] was 101%, the inhibition [3] was -33.7% (inactive) and the nuclei count [3] was 109%. For the same compound, the z-score [4, 13] was -0.62, the z-score [4, 14] was -0.621 and the z-score [4, 15] was -1.02. The inhibition [5] was -6.48% (inactive), the fluorescence slope [6] was -0.332 (inactive) and the NADPH fluorescence slope [7] was 1.7e-05 (inactive). For the same compound, the slope [8] was 0.00708 (inactive), the outcome [9] was “inactive” and the inhibition [10] was 11.6% (inactive). For the same compound, the inhibition [11] was -37.1% (inactive) and the inhibition [12] was -77.6% (inactive).
With `COc1ccc(OC)c(C2C(C#N)=C(N)Oc3cc(C)[nH]c(=O)c32)c1` (stereo not given) the cell count [1] was 544, the inhibition [1] was -31.7% (inactive) and the inhibition of aggregation [2] was 19.9% (inactive). For the same compound, the nuclei count [2] was 88.9%, the inhibition [3] was -48.5% (inactive) and the nuclei count [3] was 122%. For the same compound, the z-score [4, 13] was -0.908, the z-score [4, 14] was -1.31 and the z-score [4, 15] was -0.529. For the same compound, the inhibition [5] was -7.86% (inactive), the fluorescence slope [6] was -0.536 (inactive) and the NADPH fluorescence slope [7] was -5e-05 (inactive). For the same compound, the slope [8] was 0.00618 (inactive), the outcome [9] was “inactive” and the inhibition [10] was 15.7% (inactive). The inhibition [11] was 13.1% (inactive) and the inhibition [12] was -12.4% (inactive).
With `Cc1[nH]nc2c1C(CCc1ccccc1)C(C#N)=C(N)O2` (stereo not given) the cell count [1] was 561, the inhibition [1] was -10% (inactive) and the inhibition of aggregation [2] was -13.6% (inactive). The nuclei count [2] was 111%, the inhibition [3] was -14.6% (inactive) and the nuclei count [3] was 115%. It also gave a z-score [4, 13] of -1.62, a z-score [4, 14] of -1.48 and a z-score [4, 15] of 1.34. For the same compound, the inhibition [5] was -9.7% (inactive), the fluorescence slope [6] was -0.498 (inactive) and the NADPH fluorescence slope [7] was -3.1e-05 (inactive). The slope [8] was 0.00364 (inactive), the outcome [9] was “inactive” and the inhibition [10] was 2.48% (inactive). For the same compound, the inhibition [11] was -8.58% (inactive) and the inhibition [12] was 2.77% (inactive).
